Screening data deposited in PubChem BioAssay by National Center for Advancing Translational Sciences (NCATS).
Sm TGR inh: qHTS Assay for the Inhibitors of Schistosoma Mansoni Peroxiredoxins | Potency, µM (series often up to 114 µM), without a hit: top-dose activity change, negative = inhibition, actives largely listed as inhibitors | purified TGR, DTNB reduction, TNB absorbance 405 nm | AID 485364, 2010 | 3% of 360,000 active | Schistosoma mansoni thioredoxin glutathione reductase (TGR), Q962Y6; note: potency is the fitted concentration of half-maximal effect; nearly all actives have a fitted effect of over 60% in size
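Kinetic colorimetric format: TGR-catalysed, NADPH-driven DTNB reduction monitored via TNB absorbance. Enzyme dispensed at 20 nM; compound exposure 15 min at room temperature before reaction start.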
Pf growth 96h: Primary qHTS for delayed death inhibitors of the malarial parasite plastid, 96 hour incubation; 6.9% of 320,000 active; AID 504834, 2011; Potency, µM (doses to about 28.7 µM), without a hit: at the highest dose activity change, negative = inhibition, hits mostly inhibitors; P. falciparum luciferase reporter growth, 96 h; note: potency is the fitted concentration of half-maximal effect
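Cell-based qHTS: luciferase-tagged P. falciparum in erythrocytes (2% hematocrit, 0.05% parasitemia final) incubated with compounds for 96 hours, 37 C, 5% CO2; luciferase detection reagent then added and luminescence measured.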
HCMV inh: qHTS Assay for inhibitors of the human cytomegalovirus (HCMV); activity change, negative = inhibition, % at 57.5 µM; 4.5% of 410,000 active; HFF cells, HCMV-luciferase reporter, 72 h; active compounds read low; in the data active = activity change below about -60%; inconclusive = no clear call, values can overlap the other calls; inactive = above about -39%
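After 16 h attachment at 37C, HFF cells received test compound and HCMV-luciferase (1 PFU/cell); reporter luminescence read 72 h later, data normalized against buffer-only and known inhibitor Salinomycin.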
FBPA Giardia inh: qHTS Assay for Inhibitors of Fructose-1,6-bisphosphate Aldolase from Giardia Lamblia. purified Giardia FBPA. Potency, µM (doses to about 59.6 µM), for inactives: at the top dose activity, negative = inhibition, usual class: inhibitors. 0.71% of 290,000 active; note: potency is the fitted concentration of half-maximal effect; nearly all actives have a fitted effect of over 55% in size
Target sequence (A8B2U2 whole entry, looked up): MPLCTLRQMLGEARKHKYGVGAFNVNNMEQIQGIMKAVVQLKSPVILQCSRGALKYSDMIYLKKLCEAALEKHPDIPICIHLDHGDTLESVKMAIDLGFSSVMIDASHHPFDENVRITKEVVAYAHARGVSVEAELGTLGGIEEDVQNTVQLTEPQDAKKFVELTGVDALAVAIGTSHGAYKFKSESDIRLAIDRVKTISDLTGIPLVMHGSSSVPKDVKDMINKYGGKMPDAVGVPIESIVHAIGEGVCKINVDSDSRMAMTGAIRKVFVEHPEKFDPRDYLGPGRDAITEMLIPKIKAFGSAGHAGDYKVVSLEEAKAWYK
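Giardia FBPA (40 nM reagent) was preincubated 10 min at RT with compound (up to 57.5 uM final), then substrate plus GAPDH/TPI/NAD/arsenate coupling system with diaphorase/resazurin was added; resorufin fluorescence (525/598 nm) was read after 20 min.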
Pf growth 48h: Primary qHTS for delayed death inhibitors of the malarial parasite plastid, 48 hour incubation. AID 504832, 2011. P. falciparum luciferase growth in erythrocytes, 48 h. 5.9% of 310,000 active. Potency, µM (top dose mostly 28.7 µM), for inactives: at the top dose activity change, negative = inhibition, hits mostly inhibitors; note: potency is the fitted concentration of half-maximal effect
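Cell-based growth assay: transgenic P. falciparum expressing firefly luciferase, cultured in red cells within RPMI 1640 containing 0.5% w/v Albumax, 24 mM bicarbonate and gentamycin. A drop in luciferase activity indicates inhibition.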
The depositor's hits bear a star; i = inactive; u = inconclusive; x = no result given; ! = not active in a repeat; [ ] = dose if it differs, or a comment. In the library only some 14% were active in any assay of this set; here they are far more common. Unless noted, calls come from the whole dose curve; as a rule, active = well fitted curve in the direction sought with a large enough effect; inconclusive = small, poorly fitted or top-dose-only effect, or another doubt; inactive = no such curve, though single readings can be large; an effect the other way counts as inactive or inconclusive. % is set by controls: 0 for no effect and ±100 for the full control effect.

SMILES | Sm TGR inh | Pf growth 96h | HCMV inh | FBPA Giardia inh | Pf growth 48h
O=C(NCC1(N2CCCCC2)CCCCC1)c1cccc(S(=O)(=O)Nc2ccc(F)cc2)c1 | -19.1% | u | 0.6 | x | 8.28µM*
O=C(Nc1ccc(F)cc1)c1nn(-c2ccccc2)c(=O)cc1Cl | x | 5.5% | -100.2* | 4.2% | -14.6%
O=C(CC(NC(=O)C(F)(F)F)c1ccccc1)Nc1nnc(CCc2ccccc2)s1 (stereo unspecified) | -19.1% | 43.9% | -64.7* | 0.8% | u
CS(=O)(=O)N(CCC#N)Cc1ccc(/C=C2\C(=O)Nc3ccccc32)o1 | -33.5% | u | -39.7 | -7.1% | u
CC(C)C(=O)N1c2ncnn2C2(CCCCC2)[C@@H]2CCCC[C@@H]21 | -23.3% | x | -110.8* | x | x
CCOc1ccc(NC(=O)CSc2nc3ccsc3c(=O)n2CCC(C)C)cc1 | 8.6% | x | 9.2 | x | x
CCOc1ccccc1C(=O)Nc1nccs1 | 0.0% | 6.57µM* | 8.9 | 0.8% | 10.0%
Cc1onc(-c2c(F)cccc2Cl)c1-c1nnc(-c2ccc(C(F)(F)F)cc2)o1 | 2.8% | 8.28µM* | u | -4.5% | 8.28µM*
Cc1ccc(S(=O)(=O)N2CCCC(c3nnc4n3-c3ccccc3SC4)C2)cc1 (stereo unspecified) | -0.2% | 13.1µM* | -26.4 | 3.1% | 0.0%
O=C(c1ccc(N2CCCC2)c([N+](=O)[O-])c1)N1CCN(S(=O)(=O)c2ccc(Cl)cc2)CC1 | -7.8% | u | -3.5 | x | u
COc1ccc(/C=C2\SC(=S)N(CC(=O)NC3C=CS(=O)(=O)C3)C2=O)cc1 (stereo unspecified) | -14.7% | 0.1% | -39.6 | 2.8% | 13.9%
Cc1ccccc1NC(=O)COC(=O)c1c[nH]c(=O)[nH]c1=O | x | 0.2% | u | 0.8% | 1.5%
COC(=O)C1=C(c2cccc(OCc3ccccc3)c2)C[C@@H]2CC[C@H]1N2C(=O)NCCc1ccc(F)cc1 | -4.3% | u | -20.1 | x | 7.38µM*
Cn1c(SCC(=O)N2CCN(c3cccc(Cl)c3)CC2)nnc1-c1ccncc1 | 4.2% | u | -66.8* | -0.4% | 5.3%
CCOC(=O)c1c(C)[nH]c(C)c1C(=O)CSc1nnc(-c2ccncc2)n1Cc1ccccc1 | 0.4% | 10.4µM* | -16.4 | 5.5% | x
COc1ccccc1/C=C/C(=O)Nc1ccc(S(=O)(=O)Nc2cc(C)on2)cc1 | -12.9% | u | u | x | 2.6%
OCC1(CCOc2ccccc2)CCN(Cc2ccccc2C(F)(F)F)CC1 | 0.0% | 8.28µM* | -30.6 | 2.8% | 21.6%
CCOc1cc(C2CC(=O)N3CN(C4CCCCC4)CSC3=C2C#N)ccc1O (stereo unspecified) | 10µM* | u | 3.2 | 0.792µM* | u
Cc1ccc(O)c(C(=O)c2cc(C(=O)NCCC(C)C)c(=O)n(CCC(C)C)c2)c1 | 1.7% | 3.29µM* | 7.0 | -9.0% | u
CN(CC(=O)Nc1ncn[nH]1)S(=O)(=O)c1cc(Cl)ccc1Cl | -5.9% | -1.6% | -25.2 | -3.9% | 10.4µM*
CCN(CC)c1ccc(C(=O)O)cc1 | 6.5% | 75.3% | -35.6 | -3.2% | 0.4%
COc1ccc(C2c3[nH]c4ccccc4c3C[C@H]3C(=O)N(C4CCN(Cc5ccccc5)CC4)CC(=O)N23)cc1OC (stereo partly specified) | 8.3% | 1.47µM* | -11.6 | 4.1% | 1.47µM*
CC(C)c1onc(C(=O)N2CCN(C(c3ccccc3)c3ccccc3)CC2)c1[N+](=O)[O-] | 3.1% | u | -97.6* | 16.4% | u
O=C(CN1CCOCC1)c1ccc2cc[nH]c2c1 | u | 8.5% | 1.8 | -24.2% | 51.1%
COCCn1c(C)cc(C2=NNC(=Nc3ccccc3)SC2)c1C | -1.8% | -137.6% | 15.9 | -8.8% | u
SMILES | Sm TGR inh | Pf growth 96h | HCMV inh | FBPA Giardia inh | Pf growth 48h
CCOC(=O)C1CCN(Cc2ccc3ccccc3c2)CC1 | -8.2% | 13.1µM* | -6.6 | -26.6% | -0.6%
Nc1c(C(=O)NCc2ccco2)c2nc3ccccc3nc2n1CCN1CCCCC1 | -17.5% | 9.28µM* | -68.0* | -5.8% | u
C[C@@H](C(=O)Nc1ccc2ccccc2c1)[C@H]1C[C@]1(C)[C@H](NC(=O)c1ccccc1)c1ccccc1 | x | x | x | -6.4% | x
O=C(CC1SC(=Nc2ccccc2)N(CCO)C1=O)Nc1ccccc1 (stereo unspecified) | 7.9% | -28.1% | -27.9 | 23.2% | u
Cc1cc(C)cc(NC(=O)N2CCN3CCCCC3C2)c1 (stereo unspecified) | 4.5% | x | 2.2 | x | x
C/C(=N\NC(=S)Nc1cccc(C)c1)c1ccccc1 | 15.3% | 5.22µM* | 0.6 | x | u
Cc1ccc(OCc2nnc(SCC(=O)c3ccccc3)n2-c2ccccc2)cc1 | -5.7% | -60.2% | -24.7 | -1.4% | 13.1µM*
Clc1nnc(N2CCCCC2)c2ccccc12 | 4.0% | -2.4% | -91.4* | 16.8% | 36.1%
Nc1nc(-c2ccc3c(c2)NC(=O)CO3)cs1 | u | x | 1.0 | -14.7% | 19.4%
COC(=O)C1=C(C)N(c2ccccc2)C(=S)NC1c1ccccc1C(F)(F)F (stereo unspecified) | -2.4% | u | -37.6 | -9.4% | 10.4µM*
Cc1ccc(-c2cc(C(=O)N3CCOCC3)c3cc(C)ccc3n2)cc1 | -5.5% | 52.1% | 13.0 | -5.4% | -22.8%
CCC(=O)c1ccc(N2CCN(C(=O)c3ccc(F)cc3)CC2)c(F)c1 | x | 16.4% | 17.7 | -0.7% | -4.7%
O=C(Nc1ccccc1)Nc1cc(Cl)cc(Cl)c1 | 0.0% | x | -91.4* | -0.1% | x
COc1cccc(NC(=O)C2C3C=CC(O3)C2C(=O)O)c1 (stereo unspecified) | 35.5µM* | i | -4.0 | -11.8% | 0.0%
CC(=NNC(=S)Nc1cccc(C)c1)c1ccccn1 | x | x | -98.3* | x | x
CC(C)c1ccccc1-n1c(SCC(=O)N2CCN(c3ccccc3)CC2)nnc1-c1cccnc1 | -15.0% | 8.28µM* | 22.6 | -2.8% | u
O=C(CCCCCNC(=O)c1ccccc1)C[N+](=O)[O-] | -20.8% | 19.3% | 18.9 | -0.3% | 30.2%
